Source: PubChem BioAssay (National Center for Advancing Translational Sciences (NCATS))
AmpC nodet inh: inhibitors of E. coli AmpC beta-lactamase without detergent; AmpC nitrocefin hydrolysis, absorbance 480 nm, no detergent; Potency, µM (doses to about 28.7 µM), for the others: at the highest dose activity change, negative = inhibition; hit rate 1.8% among 71,000; AID 585; also: % of control where 0% means no effect
Target sequence (P00811 whole entry, looked up): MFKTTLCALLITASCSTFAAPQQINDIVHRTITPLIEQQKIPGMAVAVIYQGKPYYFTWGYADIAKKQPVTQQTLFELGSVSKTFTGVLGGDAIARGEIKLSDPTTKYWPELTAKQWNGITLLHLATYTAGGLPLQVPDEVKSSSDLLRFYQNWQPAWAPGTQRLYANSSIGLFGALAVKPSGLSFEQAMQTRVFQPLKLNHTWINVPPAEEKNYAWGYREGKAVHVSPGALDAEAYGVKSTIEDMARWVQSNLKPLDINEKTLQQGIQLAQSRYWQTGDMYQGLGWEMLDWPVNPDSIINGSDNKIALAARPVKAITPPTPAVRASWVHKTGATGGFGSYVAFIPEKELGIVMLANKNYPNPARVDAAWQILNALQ
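AmpC in 20 mM phosphate buffer pH 7.0 was preincubated 15 min at room temperature with compounds. Nitrocefin (800 uM stock) was then added and hydrolysis followed at 480 nm every 20 s for 4 min.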
Prx2 Sm inh: Schistosoma mansoni Prx2 inhibition; S. mansoni Prx2 activity coupled to TGR/GSH (TGR is thioredoxin glutathione reductase), NADPH fluorescence loss, qHTS; Potency, µM; hit rate 0.07% among 65,000
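Prx2 inhibition was measured as reduced NADPH consumption when electrons flowed from NADPH through TGR and glutathione to Prx2 and H2O2. Plates were read kinetically over 8 min; enzyme reagents were held at 4 deg C during dispensing.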
AmpC inh det: inhibitors of E. coli AmpC beta-lactamase with detergent; purified AmpC, nitrocefin hydrolysis with detergent; Potency, µM (top dose mostly 28.7 µM), for the others: at the top dose activity change, negative = inhibition; hit rate 0.09% among 71,000; AID 584; P00811; active = well fitted curve in the direction sought with a large enough effect; inconclusive = small, poorly fitted or top-dose-only effect; also: % is scaled to controls: 0 for no effect and ±100 for the full control effect
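E. coli AmpC (5.3 nM) in 20 mM phosphate pH 7.0 with 0.01% Triton X-100, preincubated 15 min RT with compound; nitrocefin (2 uL of 800 uM stock) hydrolysis followed by 480 nm absorbance every 20 s over 4 min.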
LT uptake inh: anthrax lethal toxin internalization inhibition; Cells, anthrax lethal toxin internalization, FRET ratio (460/530); Potency, µM (top dose mostly 40 µM), for the others: at the top dose activity change, negative = inhibition, usual class: inhibitors; hit rate 0.67% among 70,000; also: % is scaled to controls: 0 for no effect and ±100 for the full control effect; nearly all actives have a fitted effect of over 50% in size
* marks the source's active call; other numbers are inactive results; ! = not confirmed by another sample; [ ] = remark or other dose. Hits are enriched below; roughly 2.4% of the tested compounds scored in any of these assays. Unless noted, calls follow the shape of the full dose curve. Potency is read from the fitted curve at half-maximal effect.

For C=C(C)COc1ccc(-c2n[nH]c(C)c2Oc2ccccc2OC)c(O)c1 the results were AmpC nodet inh -15.9%, Prx2 Sm inh >57, AmpC inh det 6.3% and LT uptake inh 10µM*.
Screening COc1ccc(Cl)cc1NC(=O)Cn1c(=O)n2nc(C)nc2c2ccccc21 returned AmpC nodet inh 3.98µM*[single pt active], Prx2 Sm inh >57, AmpC inh det 11.1% and LT uptake inh -4.0%.
For COc1ccc(S(=O)(=O)N(CCCN2CCCC2=O)Cc2cc3c(C)cc(C)cc3[nH]c2=O)cc1 the results were AmpC nodet inh 177.5%, Prx2 Sm inh 20.4*, AmpC inh det 1.3% and LT uptake inh 3.6%.
For O=C(Cn1c(-c2ccccc2)noc1=O)Nc1ccc(S(=O)(=O)N2CCOCC2)cc1 the results were AmpC nodet inh 19.0%, Prx2 Sm inh >57, AmpC inh det -8.4% and LT uptake inh -5.4%.
`C=C[C@@H]1CN2CC[C@H]1C[C@H]2[C@@H](O)c1ccnc2ccccc12` gave AmpC nodet inh -1.9%, Prx2 Sm inh >57, AmpC inh det 0.6% and LT uptake inh inconclusive.
Screening CCCS(=O)(=O)N1CCCC(C(=O)NCCCN2CCN(c3ccccc3F)CC2)C1 (stereo not drawn) returned AmpC nodet inh 45.2%, Prx2 Sm inh >57, AmpC inh det -3.7% and LT uptake inh -0.6%.
COc1cc2[nH]c(=O)c(C(=O)NCCCN3CCCCC3)c(O)c2cc1OC was read as AmpC nodet inh 30.6%, Prx2 Sm inh >57, AmpC inh det 8.6% and LT uptake inh 12.6µM*.
`O=C(Nc1ccc2c(c1)OCO2)c1ccc(COc2ccc3c(c2)CCC3)o1` gave AmpC nodet inh -19.6%, Prx2 Sm inh >57, AmpC inh det -4.4% and LT uptake inh 6.31µM*.
Screening O=C(CCCCn1c(=O)[nH]c2ccccc2c1=O)N1CCN(c2ncccn2)CC1 returned AmpC nodet inh 3.98µM*[single pt active], Prx2 Sm inh >57, AmpC inh det 14.4% and LT uptake inh -8.5%.
Cn1c(Cn2c(=O)sc3ccccc32)nnc1SCC(=O)N1CCCCCC1 was read as AmpC nodet inh 3.98µM*[single pt active], Prx2 Sm inh >57, AmpC inh det 12.0% and LT uptake inh inconclusive.
`CC1=C(/C=C/C(C)=C/C=C/C(C)=C/C=O)C(C)(C)CCC1` gave AmpC nodet inh 29.2%, AmpC inh det 10.9% and LT uptake inh inconclusive.
For Cn1nc(OCC(N)=O)ccc1=O the results were AmpC nodet inh 4.6%, Prx2 Sm inh >57, AmpC inh det -5.2% and LT uptake inh -5.9%.
Screening CC1CC(C)CN(CCCNC(=O)Cn2ncc3c(=O)oc4ccccc4c32)C1 (stereo not drawn) returned AmpC nodet inh 3.16µM*[single pt active], Prx2 Sm inh >57, AmpC inh det 9.2% and LT uptake inh -5.6%.
`CCN1CCN(Cc2ccc(NC(=O)Nc3ccccc3)cc2)CC1` gave AmpC nodet inh 1.3%, Prx2 Sm inh >57, AmpC inh det 3.0% and LT uptake inh inconclusive.
Screening C=C/C(C)=C/[C@]1(C)SC(=O)C(C)=C1O returned AmpC nodet inh -7.7%, Prx2 Sm inh >57, AmpC inh det -2.1% and LT uptake inh 7.3%.
Screening CC(C)OC(=O)c1nnc(Cc2ccc(F)cc2)o1 returned AmpC nodet inh 8.7%, Prx2 Sm inh >57, AmpC inh det 12.8% and LT uptake inh -0.1%.
Screening CC(=O)OC[C@@H]1O[C@@H](Oc2cc(OC(C)=O)c3c(=O)cc(-c4ccc(OC(C)=O)c(OC(C)=O)c4)oc3c2)[C@H](OC(C)=O)[C@H](OC(C)=O)[C@@H]1OC(C)=O returned AmpC nodet inh 93.5%, Prx2 Sm inh >57, AmpC inh det 1.3% and LT uptake inh inconclusive.
`O=C(NCCCN1CCOCC1)c1ccc(CS(=O)(=O)c2ccc(Br)cc2)o1` gave AmpC nodet inh 3.98µM*[single pt active], Prx2 Sm inh >57, AmpC inh det 10.2% and LT uptake inh -10.6%.
`CCOC(=O)CSc1nnc(Cn2c(=O)sc3ccccc32)n1C` gave AmpC nodet inh 8.3%, Prx2 Sm inh >57, AmpC inh det 5.4% and LT uptake inh 0.5%.
Screening COc1ccc2c(c1)[C@]13CCCC[C@@H]1[C@H](C2)NCC3 returned AmpC nodet inh 0.9%, Prx2 Sm inh >57, AmpC inh det -0.9% and LT uptake inh 23.4%.
COc1ccc(NC(=O)CN(C)S(=O)(=O)c2cccc3cccnc23)cc1 was read as AmpC nodet inh -3.6%, Prx2 Sm inh >57, AmpC inh det 12.9% and LT uptake inh 7.5%.
COc1ccccc1-c1nnc(NC(=O)c2ccc(S(=O)(=O)N(C)Cc3ccccc3)cc2)o1 was read as AmpC nodet inh 27.2%, Prx2 Sm inh >57, AmpC inh det -2.3% and LT uptake inh -0.7%.
Screening CC(C)(CC(=O)Nc1ccccc1)C(=O)O returned AmpC nodet inh -4.2%[5.75 µM], Prx2 Sm inh >57, AmpC inh det -1.8%[5.75 µM] and LT uptake inh 0.2%[8 µM].
